Measured values taken from the supplement of paper PMC6522484.
± gives the standard deviation of the averaged measurements.

Experiments:
DLD1 [1] = test: cell viability (CellTiter-Glo) relative to plate median (fraction of plate median); higher = more viable cells; details: 10 µM, treatment time 24 h
Outline: (§1)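 Kinase inhibitor library compounds were added at a final 10 µM for 24 h to colorectal cancer cells in 384-well plates, 24 h after seeding. The cells stably expressed lentiviral TCF/Wnt firefly luciferase reporters. Firefly luciferase and CellTiterGlo luminescence came from parallel plates, and each well was normalised to its plate median (webcellHTS2, additive, untransformed), averaged over two independent replicates.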

HCT116 [2] = test: as above; details: 10 µM; treatment time 24 h; reporter: TCF4/Wnt
Outline: as §1

SW480 [3] = test: as above; details: 10 µM; treatment time 24 h; reporter: 7TFP
Outline: as §1

DLD1 [4] = test: TCF/Wnt firefly luciferase reporter signal relative to plate median (fraction of plate median); higher = higher Wnt reporter signal; details: 10 µM, treatment time 24 h
Outline: as §1

HCT116 [5] = test: as above; details: 10 µM; treatment time 24 h; reporter: TCF4/Wnt
Outline: as §1

SW480 [6] = test: as above; details: 10 µM; treatment time 24 h; reporter: 7TFP
Outline: as §1

Structure (SMILES) | cell viability (DLD1 [1]; reporter: 7TFP) | cell viability (DLD1 [1]; reporter: TCF4/Wnt) | cell viability (HCT116 [2]) | cell viability (SW480 [3]) | TCF/Wnt firefly luciferase reporter signal (DLD1 [4]; reporter: 7TFP) | TCF/Wnt firefly luciferase reporter signal (DLD1 [4]; reporter: TCF4/Wnt) | TCF/Wnt firefly luciferase reporter signal (HCT116 [5]) | TCF/Wnt firefly luciferase reporter signal (SW480 [6])
O=C(NC1CCNCC1)c1n[nH]cc1NC(=O)c1c(Cl)cccc1Cl | 1.16 ± 0.33 | 1.16 ± 0.18 | 0.793 ± 0.16 | 1.31 ± 0.17 | 0.517 ± 0.1 | 0.797 ± 0.67 | 0.226 ± 0.018 | 0.798 ± 0.074
Cc1ccc(NC(=O)c2cccc(C(C)(C)C#N)c2)cc1Nc1ccc2ncn(C)c(=O)c2c1 | 1.21 ± 0.05 | 1.08 | 0.955 ± 0.044 | 1.18 ± 0.028 | 1.04 ± 0.33 | 0.843 ± 0.048 | 1.2 ± 0.3 | 1.43 ± 0.12
Cc1cc(C(C)Nc2ccccc2)c2nc(N3CCOCC3)cc(=O)n2c1 (stereo not drawn) | 0.997 ± 0.13 | 0.909 ± 0.04 | 1.115 ± 0.0071 | 0.909 ± 0.071 | 1.15 ± 0.11 | 1.21 ± 0.05 | 1.15 ± 0.092 | 0.679 ± 0.3
NC(=O)c1ccc(-c2nc(-c3ccccn3)c(-c3ccc4c(c3)OCO4)[nH]2)cc1 | 0.936 ± 0.16 | 0.968 ± 0.014 | 1.09 ± 0.035 | 0.829 ± 0.037 | 0.99 ± 0.043 | 1.2 ± 0.085 | 1.21 ± 0.085 | 0.944 ± 0.15
CCOc1ccn(-c2ccc(F)cc2)c(=O)c1C(=O)Nc1ccc(Oc2ccnc(N)c2Cl)c(F)c1 | 0.97 ± 0.071 | 0.971 ± 0.056 | 1.16 ± 0.014 | 0.991 | 0.983 ± 0.12 | 0.893 ± 0.12 | 1.19 ± 0.23 | 0.978 ± 0.031
COC(=O)Nc1ccc(-c2nc(N3CCOCC3)c3cnn(C4CCN(C(=O)OC)CC4)c3n2)cc1 | 1.13 ± 0.014 | 1.13 ± 0.028 | 1.105 ± 0.0071 | 1.11 ± 0.028 | 1.07 ± 0.057 | 0.973 ± 0.053 | 1.23 ± 0.12 | 1.11 ± 0.085
Cc1cc(Nc2cc(CN3CCOCC3)c3nc(C)c(Cc4ccc(Cl)cc4F)n3n2)n[nH]1 | 0.907 ± 0.096 | 1.05 ± 0.064 | 0.975 ± 0.12 | 0.781 ± 0.14 | 1.27 ± 0.028 | 1.17 ± 0.43 | 0.826 ± 0.61 | 0.861 ± 0.05
COc1cc(Nc2ncc(F)c(Nc3ccc4c(n3)N(COP(=O)(O)O)C(=O)C(C)(C)O4)n2)cc(OC)c1OC [R788 (Fostamatinib)] | 0.89 ± 0.13 | 0.959 ± 0.046 | 0.888 ± 0.086 | 0.923 ± 0.037 | 0.781 ± 0.21 | 0.831 ± 0.079 | 2.88 ± 0.22 | 0.879 ± 0.079
Cc1cc2c(F)c(Oc3ncnn4cc(OC[C@@H](C)OC(=O)[C@H](C)N)c(C)c34)ccc2[nH]1 | 1.06 ± 0.042 | 0.938 ± 0.052 | 0.981 ± 0.041 | 1.23 ± 0.071 | 1.03 ± 0.11 | 1.135 ± 0.0071 | 0.852 ± 0.16 | 1.28 ± 0.099
CN(C)Cc1cccc(N/C(=C2\C(=O)Nc3cc(C(N)=O)ccc32)c2ccccc2)c1 | 1.15 ± 0.13 | 1.09 ± 0.057 | 1.09 ± 0.028 | 1.085 ± 0.0071 | 0.977 ± 0.23 | 0.982 ± 0.12 | 1.05 ± 0.095 | 1.14 ± 0.035
CN1CCN(c2ccc3nc(-c4c(N)c5c(F)cccc5[nH]c4=O)[nH]c3c2)CC1 [Dovitinib (TKI-258)] | 0.901 ± 0.18 | 0.908 ± 0.033 | 0.748 ± 0.27 | 1.02 ± 0.11 | 1.26 ± 0.23 | 1.3 ± 0.092 | 0.97 ± 0.042 | 1.39 ± 0.6
COc1ccc(S(=O)(=O)N(C(C)=O)c2ccccc2/C=C/c2cc[n+]([O-])cc2)cc1 | 0.982 ± 0.14 | 1.17 ± 0.14 | 0.619 ± 0.28 | 1.14 ± 0.085 | 0.725 ± 0.03 | 1 ± 0.14 | 0.278 ± 0.0071 | 0.7 ± 0.083
O=C(NOCC1CC1)c1ccc(F)c(F)c1Nc1ccc(I)cc1Cl | 1.19 ± 0.028 | 1.065 ± 0.0071 | 1.11 ± 0.028 | 1.1 ± 0.11 | 1.2 ± 0.042 | 1.04 ± 0.23 | 0.9945 ± 0.0078 | 1.16 ± 0.32
Cn1cc(-c2ccc3nnc(C(F)(F)c4ccc5ncccc5c4)n3n2)cn1 | 1.14 ± 0.13 | 0.972 ± 0.11 | 1.16 ± 0.05 | 0.846 ± 0.059 | 1.35 ± 0.05 | 1.4 ± 0.32 | 1.25 ± 0.43 | 1.06 ± 0.064
COCCOc1ccc2c(c1)ncn2-c1ccc2cccc(N3CCC(N)CC3)c2n1 | 0.954 ± 0.11 | 1.14 ± 0.12 | 0.556 ± 0.16 | 1.05 ± 0.082 | 1.54 ± 0.16 | 2.17 ± 0.41 | 0.422 ± 0.12 | 1.71 ± 0.26
c1cncc(CN2CCC(n3ncc4c(N5CCOCC5)nc(-c5ccc6[nH]ccc6c5)nc43)CC2)c1 | 0.992 ± 0.17 | 0.9595 ± 0.005 | 0.858 ± 0.052 | 1.19 ± 0.078 | 0.532 ± 0.025 | 0.607 ± 0.042 | 0.897 ± 0.16 | 1.16 ± 0.014
Cc1ccc(C(=O)Nc2ccc(CN3CCN(C)CC3)c(C(F)(F)F)c2)cc1C#Cc1cnc2cccnn12 | 0.835 ± 0.055 | 0.8 ± 0.0099 | 0.631 ± 0.14 | 1.01 ± 0.16 | 0.285 ± 0.064 | 0.466 ± 0.0028 | 0.292 ± 0.12 | 0.668 ± 0.098
O=C1NC(=O)C(c2ccccc2[N+](=O)[O-])=C1Nc1ccc(O)c(Cl)c1 | 1.13 ± 0.2 | 1.07 ± 0.035 | 1.06 ± 0.05 | 0.859 ± 0.072 | 1.63 ± 0.24 | 1.85 ± 0.45 | 2.56 ± 0.96 | 1.07 ± 0.12
CCN(CC)CCNC(=O)c1c(C)[nH]c(/C=C2\C(=O)Nc3ccc(F)cc32)c1C [Sunitinib Malate (Sutent)] | 0.867 ± 0.1 | 0.9685 ± 0.0035 | 0.659 ± 0.31 | 1.02 ± 0.15 | 0.939 ± 0.051 | 0.87 ± 0.18 | 0.605 ± 0.33 | 1.14 ± 0.21
CN1CCN(c2ccc3nc(-c4c(N)c5c(F)cccc5[nH]c4=O)[nH]c3c2)CC1 [Dovitinib Dilactic acid (TKI258 Dilactic acid)] | 0.857 ± 0.19 | 0.956 ± 0.041 | 0.967 ± 0.13 | 1.17 ± 0.035 | 1.1 ± 0.099 | 1.16 ± 0.16 | 0.784 ± 0.52 | 1.09 ± 0.69
O=C(NCc1ccccc1)c1csc(Nc2ccncn2)n1 [Thiazovivin] | 1.14 ± 0.085 | 1.13 ± 0.071 | 1.16 ± 0.021 | 1.145 ± 0.0071 | 1.13 | 0.78 ± 0.18 | 1.78 ± 0.028 | 1.205 ± 0.0071
